Shown are actives, neighbours in structure and some others; about 3.4% of the full set was active somewhere.
GPR151 ag: activates the human receptor GPR151 | PathHunter beta-arrestin GPR151 cells, luminescence | activation, % at 11.2 µM | 650,000 compounds, 1% hits | Q8TDV0; in the data active = activation above about 4.9%;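 also: 0% = median of compound wells and 100% = cells with positive control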
MITF inh: human MITF inhibition, primary screen. AlphaScreen MITF homodimerization, bead proximity signal. inhibition, % at 2.6 µM. 650,000 compounds, 0.91% hits; in the data active = inhibition above about 50%;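 also: 0% = vehicle wells with protein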
Target sequence (O75030 whole entry, looked up): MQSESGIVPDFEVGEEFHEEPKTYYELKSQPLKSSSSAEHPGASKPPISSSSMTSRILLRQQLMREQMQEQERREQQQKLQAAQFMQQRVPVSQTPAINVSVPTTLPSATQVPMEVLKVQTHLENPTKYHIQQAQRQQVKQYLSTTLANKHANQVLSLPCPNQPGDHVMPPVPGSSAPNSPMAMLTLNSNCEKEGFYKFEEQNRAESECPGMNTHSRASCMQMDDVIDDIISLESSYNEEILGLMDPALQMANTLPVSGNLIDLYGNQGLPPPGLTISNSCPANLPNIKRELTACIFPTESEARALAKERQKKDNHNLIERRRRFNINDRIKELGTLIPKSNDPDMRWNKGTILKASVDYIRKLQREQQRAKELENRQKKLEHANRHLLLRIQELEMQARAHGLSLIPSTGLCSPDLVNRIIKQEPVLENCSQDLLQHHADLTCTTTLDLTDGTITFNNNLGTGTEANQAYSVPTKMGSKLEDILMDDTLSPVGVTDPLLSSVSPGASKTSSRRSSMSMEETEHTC
TEAD-YAP inh: TEAD-YAP interaction inhibition. inhibition, % at 9.12 µM. HEK-TIYL cells, TEAD-Gal4/YAP UAS-luciferase luminescence. 640,000 compounds, 1.4% hits; in the data active = inhibition above about 32%;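 also: 0% = median of test compound wells and 100% = reference inhibitor wells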
FBW7 activator: activators of human E3 ligase FBW7; Q969H0; AlphaScreen FBW7–phospho-cyclin E peptide binding, activator screen; normalized activity (activation), % at 26.1 µM; 650,000 compounds, 0.13% hits; AID 1259310; in the data active = normalized activity above about 1.9%;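 also: purified mutant Fbw7 with reduced substrate affinity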
GPR151 conf act: human GPR151 activation, confirmation screen; 6,700 tested, under 10 active; activation, % at 11.2 µM; AID 1508609; shares compounds with GPR151 ag; GPR151 PathHunter beta-arrestin cells, luminescence, 90 min; % of EA-reagent control over plate median;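 active = mean percent activation across replicates above the confirmation screen cutoff of 4.91%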
GPR119 ag: activates human GPR119 in a GPR151 counter-screen; shares compounds with GPR151 ag; GPR119 PathHunter beta-arrestin cells, luminescence, 90 min; 0 = compound-well median, 100 = enzyme-acceptor control; activation, % at 11.2 µM; 6,700 compounds, 0.3% hits; AID 1508611;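 active = mean percent activation in the counterscreen above 29.09%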;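 also: counterscreen on off-target GPR119 to flag nonselective hits from the GPR151 activator screen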
Numbers without * were called inactive; . = not tested or not shown; ! = not confirmed by another sample.

SMILES	GPR151 ag	MITF inh	TEAD-YAP inh	FBW7 activator	GPR151 conf act	GPR119 ag
COc1ccc(N=c2scc(-c3ccccc3)n2CCO)cc1	2	-3	-24	0	.	.
COc1ccc(C(CNc2ccc(S(N)(=O)=O)cc2[N+](=O)[O-])N(C)C)cc1 (stereo not drawn)	0	5	5	0	.	.
Cc1cc(-c2ccccc2)nc(N2CCC(C(=O)NCc3cccs3)CC2)n1	10*	-16	-7	0	0	13
CCc1c(C)c2ccc(OCC(=O)OC)c(C)c2oc1=O	5.1*	2	6	0	0	-8
NC(=O)C1NCCc2c1[nH]c1ccccc21 (stereo not drawn)	1	1	-8	0	.	.
O=C(CCc1nnc(CCc2c[nH]c3ccccc23)o1)N1CCN(CC2CC2)CC1	0	-7	7	0	.	.
O=C1CCCN1CCCNc1nc2ccccc2n2nnnc12	5.9*	-7	2	0	0	-8
CCC(=O)Oc1ccc2c(C)c(Cl)c(=O)oc2c1C	0	-1	9	0	.	.
OC1CCN(C2CCN(c3nncc(-c4ccc(C(F)(F)F)cc4)n3)CC2)CC1	7.3*	-2	19	0	0	-4
COCc1cc(C)nc(SCC(=O)O)c1C#N	5.9*	1	6	0	0	-10
CC(C)c1ccc(Cc2cc(C(=O)N(C)C(C)c3ccon3)on2)cc1 (stereo not drawn)	2	3	-38	0	.	.
COCC(C)NC(=O)C1CC(c2c(F)cccc2Cl)=NO1 (stereo not drawn)	0	2	-1	0	.	.
Cc1cc2nnc(SCC(=O)N3CCC(C)CC3)n2c(N)n1	4.9*	3	-7	0	1	-1
CCOC(=O)N1CCN(C(=O)C2CC23CCN(C2Cc4ccccc4C2)CC3)CC1 (stereo not drawn)	-2	-10	-9	0	.	.
CCCCN(C)C(=O)CN1C(=O)C(CC)Oc2ccc(C)cc21 (stereo not drawn)	8.8*	-16	-2	0	0	-9
O=C(CCc1nnc(CCc2c[nH]c3ccccc23)o1)NCC1CC1	5.4*	3	3	0	1	8
COc1ccc(OC)c(C2NC(=O)NC(C)=C2C(=O)OC(C)C)c1 (stereo not drawn)	5.1*	22	-2	0	0	12
O=C(CNC(=O)c1ccccc1)NCC(=O)OCC(=O)c1ccc(Cl)cc1Cl	0	-3	6	0	.	.
CCOc1ccc(Br)cc1/C=N\NC(=O)c1cc(C)[nH]n1	7.1*	20	-1	0	0	14
CCc1c(C(=O)Nc2ccc(C)c(F)c2)[nH]c(C)c1C(C)=O	12*	2	-12	0	-1	-8
CCN(CC)c1ccc(C2C=Cc3ccccc3N2C(=O)c2ccccc2)cc1 (stereo not drawn)	1	5	-13	0	.	.
c1ccc2c(N3CCCCCC3)nc(CN3CCCC3c3nccs3)nc2c1 (stereo not drawn)	5.0*	-1	-2	0	0	-4
Cc1cccc(NC(=O)COc2ccc(S(=O)(=O)NC3CCCCC3)cc2)c1	1	-2	4	0	.	.
CN1CCN(C2=Nc3c(Cl)cc(Cl)c4cccc2c34)CC1	12*	-2	-10	0	1	-1
C=CCn1c(SCc2ccc(OC)c([N+](=O)[O-])c2)nnc1-c1cccc(Br)c1	5.0*	-18	-8	0	0	-4
SMILES	GPR151 ag	MITF inh	TEAD-YAP inh	FBW7 activator	GPR151 conf act	GPR119 ag
Cc1cc(S(=O)(=O)NCc2ccncc2)c(C)cc1Br	0	13	32	1	.	.
COc1ccc(-c2[nH]ncc2CN[C@@H]2C[C@@H](C(=O)NC(C)C)N(Cc3ccccc3)C2)cc1	5.7*	8	-1	0	0	-4
CCN(CC)c1nc(Nc2ccc(N3CCOCC3)cc2)nc(Nc2cc(OC)c(OC)c(OC)c2)n1	9.3*!	8	-2	0	0	5
COc1ccc(CCNc2nc(N3CCCC3)nc(N3CCCC3)n2)cc1OC	5.1*	18	-18	0	1	-8
COc1ccc(/C=C(/NC(=O)c2ccc(C)cc2)C(=O)O)c(OC)c1	5.3*	-2	-3	0	1	13
CC1=C(C(=O)OCc2ccccc2)C(c2cccc(Cl)c2)NC(=O)N1 (stereo not drawn)	5.0*	-10	-22	0	1	-3
O=C(COc1ccccc1)Nc1ccccc1NC(=O)COc1ccccc1	5.8*	-3	14	0	0	5
COc1cc(OC)c(OC)cc1CN1CCN(c2ccccc2OC)CC1	0	38	6	0	.	.
N#Cc1sc2ncc3c(c2c1N)CCCC3	9.7*	4	-6	0	0	13
Cc1ccc(C(=O)CSc2nc(N)cc(=O)[nH]2)cc1C	5.9*	-10	-6	0	1	3
Cc1ccc(OCC(=O)Nc2nnc(S(=O)(=O)NCc3ccccc3)s2)cc1	8.7*	-9	-26	0	1	-1
CC(=O)N1CCc2ccc(S(=O)(=O)N3CCCc4ccccc43)cc21	6.7*	5	54*	0	0	2
Brc1ccc2nc(-c3c[nH]c4ccccc34)cn2c1	7.1*	2	-29	0	0	-8
COc1ccc2c(c1)c1c(n2Cc2ccccc2)CCCC1	0	16	3	1	.	.
COc1ccc(NC(=O)C(=O)NC2CCCCCC2)c(OC)c1	5.3*	1	-3	0	-1	-15
CN1CCN(C(=O)c2ccc(-c3nc4ccc(C(=O)NCc5ccccc5)cc4s3)cc2)CC1	1	-1	1	0	.	.
COC(CNC(=O)c1cc(Nc2ccc(C(C)C)cc2)nc2ccccc12)OC	0	7	5	1	.	.
Cc1[nH]n(-c2ccccc2)c(=O)c1C=Nc1ccc2c3c(cccc13)C(=O)N(C)C2=O	-2	1	-6	0	.	.
O=C(Cc1ccsc1)NCC1Cc2c(F)ccc(-c3ccncc3)c2O1 (stereo not drawn)	17*	3	24	0	0	2
O=C(CSc1nc2ccccc2[nH]1)Nc1ccc(Cl)cc1	0	14	-9	1	.	.
CN1CCN(c2cc(-c3ccccc3)nc(-c3ccccn3)n2)CC1	0	-5	2	0	.	.
COc1ccc(C2N(C(=O)CN3CCCCC3)CCN2S(=O)(=O)c2ccc(C)cc2)cc1 (stereo not drawn)	-1	-4	-1	0	.	.
Brc1ccc(C2C=C(c3cccs3)Nc3nnnn32)cc1 (stereo not drawn)	1	20	-11	0	.	.

Assay outcomes deposited in PubChem by The Scripps Research Institute Molecular Screening Center.
